Hits are enriched below; roughly 3.5% of the tested compounds scored in any of these assays.
MITF inh: blocks human microphthalmia-associated transcription factor; O75030; AlphaScreen MITF homodimerization, bead proximity signal; inhibition, % at 2.6 µM; 0.91% of 650,000 active; AID 1259374; in the data active = inhibition above about 50%;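 note: 0% = vehicle wells with protein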
TEAD-YAP inh: TEAD-YAP interaction inhibition; HEK-TIYL cells, TEAD-Gal4/YAP UAS-luciferase luminescence; 1.4% of 640,000 active; AID 1259422; inhibition, % at 9.12 µM; in the data active = inhibition above about 32%;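 note: 0% = median of test compound wells and 100% = reference inhibitor wells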
FBW7 act: human FBW7 E3 ligase activation, primary screen | 0.13% of 650,000 active | Q969H0 | normalized activity (activation), % at 26.1 µM | AlphaScreen FBW7–phospho-cyclin E peptide binding, activator screen; in the data active = normalized activity above about 1.9%;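 note: purified mutant Fbw7 with reduced substrate affinity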
GPR151 activ: activators of human GPR151; activation, % at 11.2 µM; PathHunter beta-arrestin GPR151 cells, luminescence; 1% of 650,000 active; Q8TDV0; in the data active = activation above about 4.9%;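 note: 0% = median of compound wells and 100% = cells with positive control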
Target sequence (Q8TDV0 whole entry, looked up): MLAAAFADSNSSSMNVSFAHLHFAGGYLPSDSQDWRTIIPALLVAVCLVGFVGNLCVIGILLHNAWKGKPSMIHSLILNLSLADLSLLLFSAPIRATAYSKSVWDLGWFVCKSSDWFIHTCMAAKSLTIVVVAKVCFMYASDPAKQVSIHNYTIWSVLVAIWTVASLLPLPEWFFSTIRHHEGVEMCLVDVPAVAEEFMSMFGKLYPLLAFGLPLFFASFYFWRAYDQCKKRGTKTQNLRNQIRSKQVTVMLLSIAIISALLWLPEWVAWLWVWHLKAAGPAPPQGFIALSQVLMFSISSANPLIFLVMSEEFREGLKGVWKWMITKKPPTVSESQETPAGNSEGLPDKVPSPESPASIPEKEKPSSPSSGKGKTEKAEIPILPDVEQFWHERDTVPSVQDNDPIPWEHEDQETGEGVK
Numbers without * were called inactive.

SMILES | MITF inh | TEAD-YAP inh | FBW7 act | GPR151 activ
CCOc1ccc(N(C(C)C(=O)Nc2ccccc2Cl)S(C)(=O)=O)cc1 (configuration not stated) | -12 | 0 | 0 | 1
O=C(NC1CCCCCC1)c1cccc(N2CCCC2=O)c1 | -12 | 61* | 0 | -1
O=C(Nc1ccc(N2CCOCC2)cc1)c1cc([N+](=O)[O-])ccc1Br | -8 | 43* | 0 | -1
CS(=O)(=O)N(CC(=O)Nc1ccc(F)cc1)c1ccc(Cl)cc1 | 3 | -13 | 1 | -3
CCOC(=O)c1c(C)oc2c(Cl)cc(NS(=O)(=O)c3ccc(OCC)cc3)cc12 | 0 | 56* | 0 | 1
CCOC(=O)N1CCc2c(sc(NC(=O)c3ccc(S(=O)(=O)N4CCC(C)CC4)cc3)c2C(N)=O)C1 | -11 | -9 | 0 | 3
O=C(Nc1ccc(O)c(-c2nc3ccccc3s2)c1)C1CC1 | 14 | 4 | 0 | 3
O=[N+]([O-])c1ccc(-c2nsc3c(N4CCN(Cc5cccnc5)CC4)ncnc23)cc1 | 13 | -14 | 0 | 0
O=c1c(C=NCCc2ccccn2)c(CSc2ccc(Cl)cc2)[nH]n1-c1nc2ccccc2s1 | 65* | 0 | 0 | 1
Fc1ccc(-c2cc(NCCCn3ccnc3)nc(-c3ccncc3)n2)cc1 | 43 | -4 | 0 | 1
CN1C(=O)c2ccc(N3C(=O)c4ccccc4C3=O)cc2C1=O | -9 | -3 | 0 | 0
CCCNc1nc(Nc2ccccn2)nc2c1ncn2-c1ccsc1 | 9 | 62* | 0 | -1
COc1ccc(CN2CCN(Cc3ccc(Br)cc3)CC2)c(OC)c1 | 36 | -13 | -1 | -2
COc1ccc(C(=O)COC(=O)CCC(=O)Nc2ccc(Cl)c(Cl)c2)cc1 | -6 | 2 | 0 | 2
CN1CCN(c2cc(-c3ccccc3)nc(-c3ccccn3)n2)CC1 | -5 | 2 | 0 | 0
CCOC(=O)c1c(C)oc2ccc(NS(=O)(=O)c3ccc(OC)cc3)cc12 | 4 | 42* | 0 | 4
Cc1cc(C)n(-c2ncc(-c3ccc([N+](=O)[O-])cc3)cn2)n1 | -4 | 59* | 0 | -1
O=C(Nc1cccc(Cl)c1)C1C2C=CC3(O2)C1C(=O)N(CCN1CCCCCC1)C3C(=O)NC1CCCCC1 (configuration not stated) | 7 | -5 | 0 | 0
O=C1CCCN1CCCNc1nc(-c2ccc(N3CCOCC3)nc2)nc2c1ncn2-c1ccccc1 | 5 | 48* | 0 | 1
CC(C)CN1CCN(Cc2nc3ccccc3n2C)CC1CCO (configuration not stated) | -1 | 2 | 0 | 2
COc1ccc(S(=O)(=O)N2CCN(CCO)CC2)cc1 | -9 | -3 | 0 | -1
O=c1c(-c2nncn2-c2ccccc2)coc2c(O)c(O)ccc12 | 53* | -2 | 0 | -2
CCN(CC)c1ccc2cc(/C(N)=N/NC(C)=O)c(=O)oc2c1 | -6 | 41* | 0 | -1
O=C(CSc1ncn[nH]1)c1ccc(O)cc1O | -9 | -1 | 0 | -4
O=C(CN1CC[n+]2c(-c3cccs3)csc21)c1ccccc1 | 9 | 32* | 0 | 0
SMILES | MITF inh | TEAD-YAP inh | FBW7 act | GPR151 activ
Cc1ccc2nsnc2c1S(=O)(=O)Nc1ccc(I)cc1 | 7 | 55* | 0 | -1
OCCNc1nc(Nc2nccc3ccccc23)nc2c1ncn2-c1ccsc1 | 0 | 58* | 0 | 1
COc1cccc(OC)c1C(=O)N1CCCCCC1 | -2 | 1 | 0 | 2
O=C1ON=C(c2ccccc2)/C1=C\c1ccccc1OCc1ccc(Cl)cc1 | 68* | -38 | 0 | 1
COc1ccc(CN2CCN(C(=O)c3cc(OC)c(OC)c(OC)c3)CC2)c(OC)c1 | 38 | 1 | 0 | 0
COC(=O)CN1C=C(C(=O)OC)C(c2ccc(Cl)cc2Cl)C(C(=O)OC)=C1 | -4 | -15 | 0 | 1
OC(CNCC1CCCO1)COc1ccc(OCC(O)NCC2CCCO2)cc1 (configuration not stated) | 12 | 6 | 2.3* | -1
CCS(=O)(=O)N1CCc2ccc(NS(=O)(=O)C(C)C)cc2C1 | -4 | -2 | 0 | -1
CCCCNCCOCCOc1cccc(C(C)C)c1 | -2 | -5 | 1 | 0
N#C/C(=C\c1ccc(-c2ccccc2)o1)c1nc(N)c(C#N)c(N)c1C#N | -7 | -22 | 0 | 0
CC1CCCN(C2=NC(=O)/C(=C\c3ccc(N(C)C)cc3)S2)C1 (configuration not stated) | 0 | 59* | 0 | 0
C=CCOC(=O)C1=C(C)NC(SCC(=O)Nc2c(C)cccc2C)=C(C#N)C1c1cccs1 (configuration not stated) | 7 | -10 | 0 | 2
COCCCNc1nccn2c(-c3cccc(NC(C)=O)c3)cnc12 | 17 | 90* | 0 | -5
COc1cc(C2Nc3ccc(C(=O)c4ccccc4)cc3NC3=C2C(=O)CCC3)cc(OC)c1O (configuration not stated) | -11 | 68* | 0 | -1
COC(=O)c1ccccc1S(=O)(=O)C1CCN(Cc2cccc(C(F)(F)F)c2)CC1 | 7 | -2 | 0 | 0
c1ccc(-c2cc(-c3ccccc3)n(-c3cc(N4CCCCC4)ncn3)n2)cc1 | 21 | 5 | 0 | 3
CCN(CC)S(=O)(=O)c1cccc(C(=O)Nc2ccc(C#N)cc2)c1 | 0 | 47* | 0 | 5
CN1CCN(C(CNS(=O)(=O)c2ccc(Cl)cc2)c2ccc3c(c2)OCO3)CC1 (configuration not stated) | 17 | 13 | 2.4* | 0
O=C(NCC1CCOCC1)c1cc(COc2ccc3ncccc3c2)on1 | -10 | 33* | 0 | 1
Cc1ccc(C)c(OCC(=O)Nc2ccccc2C(N)=O)c1C | 9 | 48* | 1 | -2
CC(C)c1ccccc1C=NCC(=O)O | 13 | 11 | 2.2* | -1
COc1cc(/C=C(/C#N)C(=O)Nc2ccc(O)cc2)cc(Br)c1O | 0 | 43* | 0 | 2
O=C(NC1CCCC1)c1cc(COc2ccc3ncccc3c2)on1 | -4 | 40* | 0 | 1
Nc1c(C(=O)Nc2ccc3c(c2)OCCO3)sc2nc3cc4c(cc3cc12)OCCO4 | 11 | -77 | 0 | 0
COc1ccc(C(=O)Cn2c(-c3nnc(C)o3)cc3ccccc32)cc1 | 3 | 10 | 0 | 0
Cc1cccc(C)c1-n1c(SCc2ccccc2F)nc2c(sc(=S)n2CCc2ccccc2)c1=O | -13 | -5 | 0 | 1
COc1cc2c(cc1OC)C(=NCC(=O)O)NC(C)(C)C2 | 10 | 1 | 0 | 0
Cn1cc(-c2ccc3cnc(Nc4ccc(-n5cnc(N6CCOCC6)n5)cc4)nc3c2OCCN2CCOCC2)cn1 | 33 | 96* | 0 | -2
COc1ccc(-c2nc3ncnc(NCc4cccc(C(F)(F)F)c4)c3[nH]2)cc1 | 4 | 46* | 0 | -1
